Results from article PMC7862700, “An all-to-all approach to the identification of sequence-specific readers for epigenetic DNA modifications on cytosine”.

Experiments:
Assay in all cases: DAPPL (digital affinity profiling via proximity ligation, sequencing); 10 mM Tris-HCl pH 7.5, 50 mM NaCl, 1 mM DTT, 4% glycerol, room temperature, 30 min; GST-TFs on glutathione beads, 16-mer random dsDNA library, 0.1% formaldehyde crosslink after washing; high values mean tight binding
FEV = biological target: T1, FEV (Homo sapiens, UniProt Q99581 1-238); conditions: protein: recombinant; tags: N-terminal GST; dsDNA, one strand shown
T1 sequence: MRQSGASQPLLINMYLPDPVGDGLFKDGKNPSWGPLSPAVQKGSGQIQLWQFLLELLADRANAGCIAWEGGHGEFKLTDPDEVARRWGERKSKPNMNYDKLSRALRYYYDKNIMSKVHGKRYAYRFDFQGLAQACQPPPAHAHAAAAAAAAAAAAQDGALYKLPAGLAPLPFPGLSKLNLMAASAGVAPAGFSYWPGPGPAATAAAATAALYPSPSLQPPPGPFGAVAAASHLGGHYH
Procedure, shortened: (§1)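 Binding signal is each hexamer's read frequency for a factor divided by its frequency in the tag-only sample. The factors were GST-fused human transcription factors from yeast, captured on glutathione beads, DNA-barcoded and pooled with that sample. Pools were incubated with 200 nmole of a random double-stranded 16-mer DNA library in Tris/NaCl/DTT/glycerol buffer at room temperature for 30 min, then washed, crosslinked with 0.1% formaldehyde, proximity-ligated with BsaI/T4 ligase (1 h, 37 °C), PCR-amplified and sequenced on an Illumina NextSeq500.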

ETV5 = ETV5 (Homo sapiens, UniProt P41161 1-510); conditions: protein: recombinant; tags: N-terminal GST; dsDNA, one strand shown
Procedure, shortened: as §1

HSF1 = HSF1 (Homo sapiens, UniProt Q00613 1-529); conditions: protein: recombinant; tags: N-terminal GST; chain copies: 3; dsDNA, one strand shown
Procedure, shortened: as §1

SPIC = biological target: T2, SPIC (Homo sapiens, UniProt Q8N5J4 1-248); conditions: protein: recombinant; tags: N-terminal GST; dsDNA, one strand shown
T2 sequence: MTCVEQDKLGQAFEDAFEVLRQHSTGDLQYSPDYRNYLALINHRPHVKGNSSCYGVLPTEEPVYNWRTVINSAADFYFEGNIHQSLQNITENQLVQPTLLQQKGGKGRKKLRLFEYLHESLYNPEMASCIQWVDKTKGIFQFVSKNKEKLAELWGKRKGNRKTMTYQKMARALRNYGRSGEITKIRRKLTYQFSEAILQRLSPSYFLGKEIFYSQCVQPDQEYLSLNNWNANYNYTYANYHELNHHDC
Procedure, shortened: as §1

ELF4 = ELF4 (Homo sapiens, UniProt Q99607 1-663); conditions: protein: recombinant; tags: N-terminal GST; dsDNA, one strand shown
Procedure, shortened: as §1

ELK4 = biological target: T3, ELK4 (Homo sapiens, UniProt P28324-2 1-405); conditions: protein: recombinant; tags: N-terminal GST; dsDNA, one strand shown
T3 sequence: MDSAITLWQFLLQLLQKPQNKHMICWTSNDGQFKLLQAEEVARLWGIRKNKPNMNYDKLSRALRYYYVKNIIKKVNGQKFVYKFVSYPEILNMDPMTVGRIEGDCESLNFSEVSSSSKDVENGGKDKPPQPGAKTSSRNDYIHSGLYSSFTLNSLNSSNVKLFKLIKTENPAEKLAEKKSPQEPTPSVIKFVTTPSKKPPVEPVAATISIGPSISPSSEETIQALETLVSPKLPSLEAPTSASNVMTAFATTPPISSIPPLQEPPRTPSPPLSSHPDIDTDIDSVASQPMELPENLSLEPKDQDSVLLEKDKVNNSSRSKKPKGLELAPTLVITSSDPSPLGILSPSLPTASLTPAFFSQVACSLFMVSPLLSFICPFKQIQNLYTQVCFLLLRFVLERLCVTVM
Procedure, shortened: as §1

ETV2 = biological target: T4, ETV2 (Homo sapiens, UniProt O00321 1-342); conditions: protein: recombinant; tags: N-terminal GST; dsDNA, one strand shown
T4 sequence: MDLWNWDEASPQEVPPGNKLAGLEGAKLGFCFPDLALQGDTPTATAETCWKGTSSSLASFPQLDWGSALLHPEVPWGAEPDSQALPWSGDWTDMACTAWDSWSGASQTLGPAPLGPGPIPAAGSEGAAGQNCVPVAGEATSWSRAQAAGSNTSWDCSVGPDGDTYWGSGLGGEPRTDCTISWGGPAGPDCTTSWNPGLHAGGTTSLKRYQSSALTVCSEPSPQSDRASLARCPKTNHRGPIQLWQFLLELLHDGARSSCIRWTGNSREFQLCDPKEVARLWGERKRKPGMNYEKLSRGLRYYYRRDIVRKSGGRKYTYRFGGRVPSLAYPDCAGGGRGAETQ
Procedure, shortened: as §1

ELF3 = biological target: T5, ELF3 (Homo sapiens, UniProt P78545 1-371); conditions: protein: recombinant; tags: N-terminal GST; dsDNA, one strand shown
T5 sequence: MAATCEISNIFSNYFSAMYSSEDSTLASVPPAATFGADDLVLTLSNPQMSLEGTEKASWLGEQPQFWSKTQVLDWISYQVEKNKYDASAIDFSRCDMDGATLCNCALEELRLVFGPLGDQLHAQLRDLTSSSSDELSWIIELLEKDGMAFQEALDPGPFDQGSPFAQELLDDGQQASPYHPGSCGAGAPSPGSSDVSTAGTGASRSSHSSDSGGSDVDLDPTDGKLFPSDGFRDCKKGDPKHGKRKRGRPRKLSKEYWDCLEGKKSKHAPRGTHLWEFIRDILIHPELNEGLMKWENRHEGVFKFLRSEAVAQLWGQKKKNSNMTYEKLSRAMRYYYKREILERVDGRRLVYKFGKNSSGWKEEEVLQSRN
Procedure, shortened: as §1

ETV1 = ETV1 (Homo sapiens, UniProt P50549 1-477); conditions: protein: recombinant; tags: N-terminal GST; dsDNA, one strand shown
Procedure, shortened: as §1

Sequence of HSF1 (Q00613 whole entry): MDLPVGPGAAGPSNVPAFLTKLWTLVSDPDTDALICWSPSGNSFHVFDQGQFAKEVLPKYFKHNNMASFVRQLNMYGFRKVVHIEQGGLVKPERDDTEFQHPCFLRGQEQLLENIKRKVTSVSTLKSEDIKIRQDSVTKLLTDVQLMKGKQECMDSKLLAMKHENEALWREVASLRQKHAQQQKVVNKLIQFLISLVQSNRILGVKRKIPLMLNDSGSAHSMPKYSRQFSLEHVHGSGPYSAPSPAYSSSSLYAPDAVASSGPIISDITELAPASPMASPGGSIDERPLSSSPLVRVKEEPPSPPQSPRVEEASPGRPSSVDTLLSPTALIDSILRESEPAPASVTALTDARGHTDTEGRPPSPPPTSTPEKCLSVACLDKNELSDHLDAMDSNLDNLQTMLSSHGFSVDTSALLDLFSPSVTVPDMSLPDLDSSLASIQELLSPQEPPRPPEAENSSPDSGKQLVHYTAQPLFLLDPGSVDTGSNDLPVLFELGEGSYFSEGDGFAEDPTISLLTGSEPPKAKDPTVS
Sequence of ETV5 (P41161 whole entry): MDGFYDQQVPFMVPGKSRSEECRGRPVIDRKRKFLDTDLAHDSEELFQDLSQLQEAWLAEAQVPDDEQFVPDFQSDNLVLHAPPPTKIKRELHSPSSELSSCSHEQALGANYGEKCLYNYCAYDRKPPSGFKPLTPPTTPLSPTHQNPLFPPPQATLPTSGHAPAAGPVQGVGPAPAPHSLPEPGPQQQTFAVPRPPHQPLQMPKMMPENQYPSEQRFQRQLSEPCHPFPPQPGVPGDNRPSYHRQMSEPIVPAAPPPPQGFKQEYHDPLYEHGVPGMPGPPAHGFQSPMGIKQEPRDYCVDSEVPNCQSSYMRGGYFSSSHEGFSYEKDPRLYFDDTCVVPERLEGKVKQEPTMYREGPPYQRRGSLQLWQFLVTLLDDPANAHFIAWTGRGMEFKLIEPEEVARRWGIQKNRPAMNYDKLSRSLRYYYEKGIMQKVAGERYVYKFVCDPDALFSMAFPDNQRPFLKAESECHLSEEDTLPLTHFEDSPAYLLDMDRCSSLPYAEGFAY
Sequence of ELF4 (Q99607 whole entry): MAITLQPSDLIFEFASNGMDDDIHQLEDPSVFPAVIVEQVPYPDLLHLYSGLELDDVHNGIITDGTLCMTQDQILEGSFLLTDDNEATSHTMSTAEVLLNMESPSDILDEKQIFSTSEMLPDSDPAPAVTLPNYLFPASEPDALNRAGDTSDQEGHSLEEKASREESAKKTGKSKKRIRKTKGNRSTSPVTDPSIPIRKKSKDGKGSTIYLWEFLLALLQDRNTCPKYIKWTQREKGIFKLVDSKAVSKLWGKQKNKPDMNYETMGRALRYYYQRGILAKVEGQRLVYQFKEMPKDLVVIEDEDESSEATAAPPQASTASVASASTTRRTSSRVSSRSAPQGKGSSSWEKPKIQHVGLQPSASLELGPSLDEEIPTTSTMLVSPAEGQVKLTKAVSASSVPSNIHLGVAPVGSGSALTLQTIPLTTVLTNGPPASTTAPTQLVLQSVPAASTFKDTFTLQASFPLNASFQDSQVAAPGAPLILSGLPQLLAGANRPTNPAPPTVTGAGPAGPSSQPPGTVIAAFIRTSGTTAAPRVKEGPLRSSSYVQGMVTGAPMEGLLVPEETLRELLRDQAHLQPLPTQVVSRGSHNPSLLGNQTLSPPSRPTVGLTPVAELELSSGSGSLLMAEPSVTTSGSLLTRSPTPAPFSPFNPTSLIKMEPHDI
Sequence of ETV1 (P50549 whole entry): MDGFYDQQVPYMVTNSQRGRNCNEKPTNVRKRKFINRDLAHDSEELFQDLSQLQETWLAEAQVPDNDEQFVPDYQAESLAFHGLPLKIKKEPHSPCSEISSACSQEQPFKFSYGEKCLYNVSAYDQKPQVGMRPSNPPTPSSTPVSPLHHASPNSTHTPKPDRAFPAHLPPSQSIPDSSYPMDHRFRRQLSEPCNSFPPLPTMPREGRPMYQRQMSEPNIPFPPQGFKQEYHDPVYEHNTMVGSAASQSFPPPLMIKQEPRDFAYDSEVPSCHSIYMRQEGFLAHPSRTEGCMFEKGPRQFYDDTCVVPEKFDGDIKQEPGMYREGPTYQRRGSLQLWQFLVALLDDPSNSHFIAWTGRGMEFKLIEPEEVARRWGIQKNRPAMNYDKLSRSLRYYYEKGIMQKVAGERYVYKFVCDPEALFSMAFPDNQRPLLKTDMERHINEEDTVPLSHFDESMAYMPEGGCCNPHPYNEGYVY

Row | Sequence | binding signal (FEV) | binding signal (ETV5) | binding signal (HSF1) | binding signal (SPIC) | binding signal (ELF4) | binding signal (ELK4) | binding signal (ETV2) | binding signal (ELF3) | binding signal (ETV1)
1 | AACAAG | 1.03 fold enrichment (6-mer frequency, TF over GST control) | 1.14 fold enrichment (6-mer frequency, TF over GST control) | 1.03 fold enrichment (6-mer frequency, TF over GST control) | 1.15 fold enrichment (6-mer frequency, TF over GST control) | 1.17 fold enrichment (6-mer frequency, TF over GST control) | 1.01 fold enrichment (6-mer frequency, TF over GST control) | 1 fold enrichment (6-mer frequency, TF over GST control) | 1.26 fold enrichment (6-mer frequency, TF over GST control) | 1.13 fold enrichment (6-mer frequency, TF over GST control)
2 | CCCTCA | 1.24 fold enrichment (6-mer frequency, TF over GST control) | 1.18 fold enrichment (6-mer frequency, TF over GST control) | 1.03 fold enrichment (6-mer frequency, TF over GST control) | 1.06 fold enrichment (6-mer frequency, TF over GST control) | 1.28 fold enrichment (6-mer frequency, TF over GST control) | 1.11 fold enrichment (6-mer frequency, TF over GST control) | 1.29 fold enrichment (6-mer frequency, TF over GST control) | 1.17 fold enrichment (6-mer frequency, TF over GST control) | 1.19 fold enrichment (6-mer frequency, TF over GST control)
3 | TGTACC | 1.38 fold enrichment (6-mer frequency, TF over GST control) | 1.4 fold enrichment (6-mer frequency, TF over GST control) | 1.03 fold enrichment (6-mer frequency, TF over GST control) | 1.39 fold enrichment (6-mer frequency, TF over GST control) | 1.26 fold enrichment (6-mer frequency, TF over GST control) | 1.39 fold enrichment (6-mer frequency, TF over GST control) | 1.35 fold enrichment (6-mer frequency, TF over GST control) | 1.38 fold enrichment (6-mer frequency, TF over GST control) | 1.37 fold enrichment (6-mer frequency, TF over GST control)
4 | ATGGAC | 1.3 fold enrichment (6-mer frequency, TF over GST control) | 1.3 fold enrichment (6-mer frequency, TF over GST control) | 1.01 fold enrichment (6-mer frequency, TF over GST control) | 1.34 fold enrichment (6-mer frequency, TF over GST control) | 1.2 fold enrichment (6-mer frequency, TF over GST control) | 1.17 fold enrichment (6-mer frequency, TF over GST control) | 1.33 fold enrichment (6-mer frequency, TF over GST control) | 1.42 fold enrichment (6-mer frequency, TF over GST control) | 1.18 fold enrichment (6-mer frequency, TF over GST control)
5 | ATGCAC | 1.37 fold enrichment (6-mer frequency, TF over GST control) | 1.28 fold enrichment (6-mer frequency, TF over GST control) | 1.03 fold enrichment (6-mer frequency, TF over GST control) | 1.19 fold enrichment (6-mer frequency, TF over GST control) | 1.3 fold enrichment (6-mer frequency, TF over GST control) | 1.36 fold enrichment (6-mer frequency, TF over GST control) | 1.3 fold enrichment (6-mer frequency, TF over GST control) | 1.36 fold enrichment (6-mer frequency, TF over GST control) | 1.19 fold enrichment (6-mer frequency, TF over GST control)
6 | GACCTG | 1.32 fold enrichment (6-mer frequency, TF over GST control) | 1.28 fold enrichment (6-mer frequency, TF over GST control) | 1.01 fold enrichment (6-mer frequency, TF over GST control) | 1.24 fold enrichment (6-mer frequency, TF over GST control) | 1.28 fold enrichment (6-mer frequency, TF over GST control) | 1.29 fold enrichment (6-mer frequency, TF over GST control) | 1.45 fold enrichment (6-mer frequency, TF over GST control) | 1.2 fold enrichment (6-mer frequency, TF over GST control) | 1.21 fold enrichment (6-mer frequency, TF over GST control)
7 | GGTTCC | 1.68 fold enrichment (6-mer frequency, TF over GST control) | 1.57 fold enrichment (6-mer frequency, TF over GST control) | 1.13 fold enrichment (6-mer frequency, TF over GST control) | 1.38 fold enrichment (6-mer frequency, TF over GST control) | 1.44 fold enrichment (6-mer frequency, TF over GST control) | 1.38 fold enrichment (6-mer frequency, TF over GST control) | 1.32 fold enrichment (6-mer frequency, TF over GST control) | 1.7 fold enrichment (6-mer frequency, TF over GST control) | 1.63 fold enrichment (6-mer frequency, TF over GST control)
8 | CGACAT | 1.31 fold enrichment (6-mer frequency, TF over GST control) | 1.26 fold enrichment (6-mer frequency, TF over GST control) | 1.07 fold enrichment (6-mer frequency, TF over GST control) | 1.32 fold enrichment (6-mer frequency, TF over GST control) | 1.32 fold enrichment (6-mer frequency, TF over GST control) | 1.3 fold enrichment (6-mer frequency, TF over GST control) | 1.26 fold enrichment (6-mer frequency, TF over GST control) | 1.42 fold enrichment (6-mer frequency, TF over GST control) | 1.37 fold enrichment (6-mer frequency, TF over GST control)
